# Reference: PubChem BioAssay (NCI)
# This is part of a sample that, as a whole, favours compounds with a hit. Of some 79,000 tested, about 15% had one in any assay. Values without a mark were called inactive. Activity calls are given as the source filed them. Cut-off read from the data, not from the text of the source: active = growth inhibition above about 70%; inactive = the rest.
# Key:
# [1] = NCI Yeast Anticancer Drug Screen. Data for the rad50 strain (AID 155);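 note: 0% = growth of vehicle-only cultures of the same strain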; details: S. cerevisiae rad50 strain growth inhibition, stronger effect = higher value
# Summary of the method: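 Yeast carrying a defined DNA repair defect were exposed to test compounds, and growth was compared with vehicle-treated controls to give percent inhibition.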
# [2] = NCI Yeast Anticancer Drug Screen. Data for the mec2-1 strain (AID 157); details: S. cerevisiae mec2-1 strain, stronger effect = higher value
# Summary of the method: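 Using mec2-1 yeast: add compound, measure growth, express inhibition versus vehicle-treated cultures.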
# [3] = NCI Yeast Anticancer Drug Screen. Data for the sgs1 mgt1 strain (AID 161);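 note: 0% = growth of cultures given vehicle only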; details: S. cerevisiae sgs1 mgt1 strain, stronger effect = higher value
# Summary of the method: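 Compounds are added to genetically altered yeast, and growth is compared with cultures given vehicle alone to give percent inhibition.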
# [4] = NCI Yeast Anticancer Drug Screen. Data for the cln2 rad14 strain (AID 165);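 note: 0% = growth equal to vehicle treated cultures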; details: S. cerevisiae cln2 rad14 strain, stronger effect = higher value
# Summary of the method: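 Yeast strain cln2 rad14, bearing defects in cell cycle control and DNA repair, serves as the test system; values reflect growth inhibition compared with vehicle.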
# [5] = NCI Yeast Anticancer Drug Screen. Data for the bub3 strain (AID 167); details: S. cerevisiae bub3 mutant strain, stronger effect = higher value
# Summary of the method: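 Compounds were applied to a genetically altered yeast strain carrying a cell-cycle control defect. Growth inhibition was scored against vehicle-treated controls.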
# [6] = NCI Yeast Anticancer Drug Screen. Data for the mlh1 rad18 strain (AID 175); details: S. cerevisiae mlh1 rad18 strain growth inhibition, stronger effect = higher value
# Summary of the method: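 Steps: expose repair-defective yeast to compound; measure growth; express inhibition against vehicle-treated controls.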
# [7] = at 5.0 µM (retest, dose inferred, filed as 0.5)
# [8] = at 50.0 µM (retest, dose inferred, filed as 5.0)
Compound,"growth inhibition [1, 7]","growth inhibition [1, 8]",growth inhibition ([1]; at 50.0 µM),"growth inhibition [2, 7]","growth inhibition [2, 8]",growth inhibition ([2]; at 50.0 µM),"growth inhibition [3, 7]","growth inhibition [3, 8]",growth inhibition ([3]; at 50.0 µM),"growth inhibition [4, 7]","growth inhibition [4, 8]",growth inhibition ([4]; at 50.0 µM),"growth inhibition [5, 7]","growth inhibition [5, 8]",growth inhibition ([5]; at 50.0 µM),"growth inhibition [6, 7]","growth inhibition [6, 8]",growth inhibition ([6]; at 50.0 µM)
Cc1cc(NCCO)nc2c1ccc1ccccc12,5%,9%,53.9%,3%,-2%,35.6%,3%,16%,46%,-2%,23%,16.6%,-3%,16%,19%,2%,28%,61.2%
O[C@H](CNCCS)[C@@H](O)CNCCS,-1%,14%,78% (active),2%,28%,54%,-6%,27%,80.1% (active),17%,7%,28.5%,-4%,17%,40%,-5%,3%,79.3% (active)
COc1cc(OC)cc(C2SCC(=O)N2c2nncs2)c1 (stereo not given),2%,2%,20.2%,-5%,-3%,97% (active),0%,2%,55.5%,-2%,2%,98.8% (active),1%,13%,98.6% (active),0%,4%,96.8% (active)
CCC(=O)OC1=C(Br)C(=O)c2ccccc2C1=O,14%,85% (active),89.6% (active),17%,94% (active),57.4%,25%,68%,80.3% (active),4%,68%,1.15%,18%,96% (active),18.9%,38%,85% (active),76.6% (active)
Cc1c(C2Cc3ccccc3N2C(=O)/C=C\C(=O)O)c2ccccc2n1C (stereo not given),33%,32%,74.8% (active),25%,35%,33.4%,39%,34%,40.4%,31%,35%,53.5%,38%,38%,32.6%,42%,35%,22.4%
O=C1NCCCNCCCNCCCNC(=O)c2cccc1n2,32%,30%,-41.7%,23%,21%,-30.6%,21%,24%,-18.1%,18%,28%,5.3%,23%,26%,0.55%,29%,26%,-15.2%
O=[N+]([O-])c1ccccc1OS(=O)(=O)c1ccccc1,0%,-2%,-2.5%,-12%,-8%,-1.1%,4%,20%,-0.45%,-25%,36%,6.4%,-4%,6%,14.3%,-6%,3%,0.65%
CN1/C(=C/C=C/C(I)=C/C=C/C2=[N+](C)c3ccccc3C2(C)C)C(C)(C)c2ccccc21,1%,88% (active),60.5%,8%,89% (active),50.1%,-4%,92% (active),80.6% (active),8%,71% (active),79.4% (active),-2%,89% (active),76.3% (active),-1%,89% (active),84.7% (active)
NCCNCCNCc1c2ccccc2c(CNCCNCCN)c2ccccc12,13%,13%,36.2%,-3%,-3%,90.9% (active),0%,0%,90.9% (active),5%,5%,89.7% (active),7%,7%,43.8%,17%,17%,90.8% (active)
CCCCCCCCCCOC(=O)c1ccccn1,-6%,93% (active),34.1%,-3%,94% (active),42.7%,-3%,60%,37.5%,-3%,75% (active),17.2%,0%,80% (active),43.2%,-2%,83% (active),62.5%
COc1cc([C@H]2c3c(cc(OC)c(OC)c3OC)CC3COC(=O)[C@@H]32)cc2c1OCO2 (stereo not given in full),4%,37%,95.5% (active),2%,25%,98.8% (active),9%,38%,52.2%,1%,4%,98.5% (active),-2%,53%,99.3% (active),-2%,9%,97.5% (active)
Cc1cccc(C)c1O,17%,99% (active),99% (active),-1%,99% (active),98.5% (active),0%,98% (active),98.8% (active),-9%,98% (active),97.8% (active),3%,91% (active),98.5% (active),5%,99% (active),99.5% (active)
CCC(C)(O)C#Cc1ccc(C)nc1 (stereo not given),2%,6%,16.1%,0%,3%,9.4%,-2%,2%,7.7%,0%,-1%,14.5%,1%,-1%,13.8%,-12%,4%,0.4%
CC(=O)C(C(=N)C#N)C(=O)Nc1ccccc1 (stereo not given),1%,10%,-6.9%,2%,-12%,-34.5%,-8%,7%,-22.7%,-14%,-2%,33.6%,6%,-2%,-44%,0%,6%,-15.2%
N#CSC#Cc1ccc(C#CSC#N)cc1,100% (active),98% (active),30.6%,100% (active),96% (active),84.5% (active),100% (active),97% (active),85% (active),99% (active),97% (active),87.5% (active),99% (active),98% (active),88.3% (active),100% (active),98% (active),89.2% (active)
CCc1cccc(CC)c1NC(=O)C(C#N)C1=C(Cl)C(=O)c2ccccc2C1=O (stereo not given),63%,97% (active),89.8% (active),92% (active),98% (active),93.5% (active),73% (active),99% (active),90% (active),36%,99% (active),91.3% (active),67%,99% (active),92.1% (active),75% (active),96% (active),90.5% (active)
CCC(C(c1ccc(Cl)cc1)c1ccc(Cl)c(Cl)c1)[N+](=O)[O-] (stereo not given),4%,12%,8.3%,0%,17%,-4.05%,4%,12%,14.1%,4%,30%,34%,19%,38%,47.5%,1%,32%,5.3%
COC(=O)Nc1nc2ccc(CCC(=O)c3c(C)oc(C)c3-c3ccc(NC(C)=O)cc3)cc2[nH]1,4%,79% (active),58.1%,4%,55%,37.3%,5%,78% (active),75.8% (active),6%,67%,27.4%,5%,70% (active),26.1%,-2%,69%,60.7%
NC(=O)C(CCc1cccc2ccccc12)c1ccccc1 (stereo not given),6%,14%,98.8% (active),-10%,-6%,94.5% (active),-6%,24%,36.3%,-5%,-3%,62.5%,-2%,12%,95.8% (active),-8%,14%,98.4% (active)
C=C1CC[C@@H]2C(C)(C)C(O)CCC2(C)C1COc1ccc2ccc(=O)oc2c1 (stereo not given in full),-10%,94% (active),85.5% (active),-4%,97% (active),89.3% (active),-1%,92% (active),86.7% (active),-5%,94% (active),85.8% (active),-40%,94% (active),86.5% (active),-38%,93% (active),82.8% (active)
